Our source for the outcome and Potency values is PubChem BioAssay (Tox21).

Unmarked numbers belong to inactive results. Results filed as inconclusive are left out. Active and inactive are the calls of the source. Unless noted, calls follow the shape of the dose curve; as a rule, active = well fitted curve in the direction sought with a large enough effect in the repeat runs; inconclusive = weak or mixed curves; inactive = no such curve, though single readings can be large; an effect the other way counts as inactive or inconclusive.

Test [1] in a line: qHTS assay for small molecule agonists of the p53 signaling pathway (AID 651631; calls by dose curve; also: nearly all actives have a fitted effect of over 15% in size). In outline: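 Readout was fluorescence from the LiveBLAzer FRET substrate, applied for 2 h at room temperature after 16 h compound exposure at 37 °C. Cells were the p53RE-bla HCT-116 line, with beta-lactamase driven by p53 response elements.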
A general note: qHTS replaces the single test concentration by a dilution series.

Test [2] is described as follows: qHTS assay for small molecules that induce genotoxicity in human embryonic kidney cells expressing luciferase-tagged ATAD5 (AID 651632). Also: nearly all actives have a fitted effect of over 15% in size. A digest of the protocol:
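Cells were seeded at 2,000 per well, dosed with compound, and incubated 16 hr at 37C in 5% CO2. Luciferase activity was then quantified after a 30 min room-temperature incubation with Amplite.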

Test [3] can be described thus: qHTS assay for small molecule agonists of the p53 signaling pathway - cell viability (AID 651633; calls by dose curve; also: series mostly up to about 83 µM; nearly all actives have a fitted effect of over 30% in size). A digest of the protocol: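 p53RE-bla cells, seeded at 4,000 per well and rested 5 h at 37 C/5% CO2, received compounds in DMSO for 16 h at 37 C. CellTiter-Glo was then added, and luminescence was read after 30 min at room temperature to gauge cytotoxicity.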
Test [4] can be described thus: qHTS assay for small molecules that induce genotoxicity in human embryonic kidney cells expressing luciferase-tagged ATAD5 - cell viability (AID 651634; calls by dose curve; also: nearly all actives have a fitted effect of over 25% in size). A digest of the protocol: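 Cells (HEK293T, luciferase-tagged ATAD5) are seeded at 2,000 per well, dosed with compound or DMSO vehicle, and incubated 15.5 hr at 37C and 5% CO2. CellTiter-Fluor is added for 30 min before fluorescence is measured.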

Test [5] is described as follows: qHTS assay for small molecule disruptors of the mitochondrial membrane potential - cell viability (AID 720634; calls by dose curve;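 also: human HepG2 liver cancer cells; series mostly up to about 83 µM; nearly all actives have a fitted effect of over 20% in size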). A digest of the protocol:
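Cytotoxicity was measured by ATP quantitation in HepG2 wells that had first been treated with compound for 1 hr and stained with m-MPI dye; CellTiter-Glo incubation was 30 min at room temperature.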

A short description of test [6]: qHTS assay for small molecule disruptors of the mitochondrial membrane potential (AID 720635). Also: potency is read from the fitted curve at half-maximal effect. A digest of the protocol:
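HepG2 cells (2,000/well) attached overnight at 37C, then took compound for 1 hr at 37C, 5% CO2. Mito-MPS dye was added for 30 min; fluorescence was read at 490/535 nm (monomers) and 540/590 nm (aggregates).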

A short description of test [7]: qHTS assay to test for compound auto fluorescence at 590 nm (red) in HepG2 cells (AID 720674). A digest of the protocol: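 Rose Bengal sodium served as the red fluorophore standard. HepG2 monolayers (overnight attachment, MEM with 10% FBS) were exposed to test compounds for 1 hr at 37 C and read at Ex 540/Em 590 nm.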
The nature of test [8]: qHTS assay to test for compound auto fluorescence at 535 nm (green) in HepG2 cells (AID 720675).
A short description of test [9]: qHTS assay to test for compound auto fluorescence at 460 nm (blue) in HEK293 cells (AID 720678). In outline: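 HEK293, 2,000 cells/well, 10% dialyzed FBS; attach 4-5 hr 37C; pin compound or DMSO; o/n 37C/5% CO2; fluorescence 405/460 nm; triamterene-equivalent units.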
The nature of test [10]: qHTS assay to test for compound auto fluorescence at 590 nm (red) in HEK293 cells (AID 720679). In outline:
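Intensity at 540nm excitation and 590nm emission is reported as Rose Bengal sodium-equivalent autofluorescence. Measurements followed overnight exposure (37C, 5% CO2) of HEK293 cells, 2,000 per well, to 23 nL compound.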

Test [11] in a line: qHTS assay to test for compound auto fluorescence at 535 nm (green) in HEK293 cells (AID 720680).
The nature of test [12]: qHTS assay to test for compound auto fluorescence at 460 nm (blue) in HEK293 cell free culture (AID 720681). A digest of the protocol: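 Test compounds were pinned into cell-free culture medium (DMEM with 10% FBS) and fluorescence was read directly at Ex/Em 405/460 nm. Signals were expressed as fluorescence equivalents of triamterene, with DMSO vehicle as control.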
Test [13] is described as follows: qHTS assay to test for compound auto fluorescence at 535 nm (green) in HEK293 cell free culture (AID 720682). A digest of the protocol:
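Compounds were pin-transferred into cell-free DMEM with 10% FBS, and green fluorescence was read at excitation 485 nm and emission 535 nm. Intensities were expressed as fluorescein-equivalent values.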

Test [14] in a line: qHTS assay to test for compound auto fluorescence at 590 nm (red) in HEK293 cell free culture (AID 720683). A digest of the protocol:
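Tox21 10K library compounds were pinned into cell-free DMEM with 10% FBS and fluorescence was read at excitation 540 nm. Activity is expressed as Rose Bengal sodium equivalency.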

The nature of test [15]: qHTS assay to test for compound auto fluorescence at 590 nm (red) in HepG2 cell free culture (AID 720684). In outline: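 Ex 540 / Em 590 nm read of compound in cell-free MEM (10% FBS). Rose Bengal sodium reference.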
The nature of test [16]: qHTS assay to test for compound auto fluorescence at 460 nm (blue) in HepG2 cell free culture (AID 720685). In outline: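 Cell-free plates of MEM plus 10% FBS received 23 nL compound or DMSO vehicle; blue-channel (405/460 nm) intensity scored against triamterene as reference fluorophore.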
A short description of test [17]: qHTS assay to test for compound auto fluorescence at 535 nm (green) in HepG2 cell free culture (AID 720686).
Test [18] in a line: qHTS assay to test for compound auto fluorescence at 460 nm (blue) in HepG2 cells (AID 720687). In outline: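 Cells (2,000/well in MEM with 10% FBS) attached overnight at 37 C, then were exposed to compound or DMSO for 1 hr at 37 C, 5% CO2. Fluorescence read at Ex/Em 405/460 nm, expressed as triamterene-equivalent signal.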
Test [19] addresses Glucocorticoid receptor (Homo sapiens) (UniProt P04150). As to the kind of experiment: qHTS assay to identify small molecule agonists of the glucocorticoid receptor (GR) signaling pathway (AID 720691; active = well fitted activation curve with a large enough effect in the signal ratio in the repeat runs, not every such curve was filed as active; the % refers to the signal ratio). A digest of the protocol: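 Steps: seed GR-bla HeLa cells, incubate 4 h at 37 C/5% CO2; pin-transfer DMSO-dissolved compounds; incubate 18 h at 37 C; add LiveBLAzer B/G FRET substrate; after 2 h at room temperature, measure fluorescence.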

For test [20] the target is unchanged. As to the kind of experiment: qHTS assay to identify small molecule antagonists of the glucocorticoid receptor (GR) signaling pathway (AID 720692; active = well fitted inhibition curve with a large enough effect in the signal ratio in the repeat runs, not every such curve was filed as active; the % refers to the signal ratio). In outline: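 Antagonism was scored as loss of dexamethasone-driven (5 nM final) reporter signal in HeLa cells bearing a glucocorticoid response element–beta-lactamase construct, after 18 h compound exposure at 37 C and 2 h FRET substrate loading.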

Glucocorticoid receptor (Homo sapiens), sequence (P04150 whole entry, looked up): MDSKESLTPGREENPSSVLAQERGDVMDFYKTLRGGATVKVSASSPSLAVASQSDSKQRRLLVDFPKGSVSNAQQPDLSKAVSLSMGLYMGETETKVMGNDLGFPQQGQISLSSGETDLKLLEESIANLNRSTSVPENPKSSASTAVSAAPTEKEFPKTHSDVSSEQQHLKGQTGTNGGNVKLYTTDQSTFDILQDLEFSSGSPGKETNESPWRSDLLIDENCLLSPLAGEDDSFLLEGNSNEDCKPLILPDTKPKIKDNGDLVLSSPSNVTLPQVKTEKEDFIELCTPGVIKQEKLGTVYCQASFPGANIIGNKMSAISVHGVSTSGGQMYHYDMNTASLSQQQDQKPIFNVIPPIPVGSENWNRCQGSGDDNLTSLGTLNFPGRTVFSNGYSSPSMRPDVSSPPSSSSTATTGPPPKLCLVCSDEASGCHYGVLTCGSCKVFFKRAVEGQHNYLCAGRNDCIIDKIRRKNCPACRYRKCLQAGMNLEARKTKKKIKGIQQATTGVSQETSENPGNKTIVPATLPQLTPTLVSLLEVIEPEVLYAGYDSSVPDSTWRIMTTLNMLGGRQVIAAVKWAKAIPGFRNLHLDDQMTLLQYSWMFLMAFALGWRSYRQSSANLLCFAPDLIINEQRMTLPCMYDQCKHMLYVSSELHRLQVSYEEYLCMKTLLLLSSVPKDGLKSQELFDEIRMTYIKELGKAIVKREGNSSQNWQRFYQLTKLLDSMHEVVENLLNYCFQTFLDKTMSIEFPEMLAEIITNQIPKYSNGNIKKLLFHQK

Regarding `CC(=O)OCC(=O)Nc1cc(C#N)cc(NC(=O)COC(C)=O)c1Cl`, the outcome in test [1], in [2], in test [3], in test [5], in test [7] and in test [8] was inactive. Further, the compound was classed as inactive in [9], in test [10], in [11], in [12], in test [13] and in test [14]. In addition, the call in test [15], in [16], in [17] and in test [18] was inactive. For the same compound, the Potency result in test [4], in test [6] and in [19] was “inactive” each time.
Turning to `CCO[Si](CC)(OCC)OCC`, the compound was classed as inactive in test [1], in [2], in test [3], in [5], in test [7] and in [8]. Besides, the outcome in [9], in test [10], in test [11], in test [12], in test [13] and in test [14] was inactive. Besides, the compound was called inactive in test [15], in test [16], in [17] and in test [18]. The Potency result in [4] was “inactive”. Moreover, the Potency in test [6] is 61.1 µM (active).
Consider `Cc1cc(-c2ccccc2)nnc1NCCN1CCOCC1`, for which the compound was classed as inactive in test [1], in [2], in [3], in test [5], in [7] and in [8]. Besides, the result in [9], in test [10], in [11], in test [12], in [13] and in test [14] was inactive. For the same compound, the compound was classed as inactive in [15], in [16], in test [17] and in [18]. Besides, the Potency result in test [4] and in test [6] was “inactive” throughout.
`CC1=NN(c2ccc(S(=O)(=O)O)cc2)C(=O)C1`: the call in test [1], in [2], in test [3], in test [5], in test [7] and in [8] was inactive. Further, the call in test [9], in [10], in test [11], in test [12], in test [13] and in test [14] was inactive. The compound was classed as inactive in [15], in test [16], in test [17], in test [18] and in test [20]. Besides, the Potency entry in test [4], in test [6] and in test [19] was “inactive” throughout.
Regarding `O=Cc1cc2ccccc2o1`, the result in [1], in test [2], in [3], in test [5], in test [7] and in test [8] was inactive. The compound was called inactive in test [9], in test [10], in test [11], in test [12], in test [13] and in test [14]. The compound was classed as inactive in test [15], in [16], in test [17], in [18] and in test [20]. Besides, the Potency entry in test [4], in test [6] and in test [19] was “inactive” each time.
Consider `CCCCCCCCCCOC(C)=O`, for which the compound was called inactive in test [1], in test [2], in test [3], in test [5], in test [7] and in [8]. Moreover, the compound was classed as inactive in [9], in test [10], in test [11], in test [12], in test [13] and in test [14]. Besides, the compound was called inactive in [15], in test [16], in test [17] and in test [18]. Also, the Potency entry in test [4], in test [6] and in test [19] was “inactive” throughout.
As to `CCCc1ccc(O)cc1`, the call in test [1], in test [2], in [3], in test [5], in test [8] and in test [9] was inactive. Moreover, the result in test [10], in test [11], in [13], in test [14], in [15] and in [16] was inactive. The compound was classed as inactive in test [17] and in [18]. Moreover, the Potency entry in test [4] and in [19] was “inactive” in each case. In test [6], the Potency was 54.5 µM (active).
